Assay results: paper PMC7862700, “An all-to-all approach to the identification of sequence-specific readers for epigenetic DNA modifications on cytosine”

What was measured:
Assay in all cases: DAPPL (digital affinity profiling via proximity ligation, sequencing); 10 mM Tris-HCl pH 7.5, 50 mM NaCl, 1 mM DTT, 4% glycerol, room temperature, 30 min; GST-TFs on glutathione beads, 16-mer random dsDNA library, 0.1% formaldehyde crosslink after washing; high values mean tight binding
Settings in all cases: protein: recombinant; tags: N-terminal GST; dsDNA, one strand shown
FLI1 = target: T1, FLI1 (Homo sapiens, UniProt Q01543 1-452)
T1 sequence: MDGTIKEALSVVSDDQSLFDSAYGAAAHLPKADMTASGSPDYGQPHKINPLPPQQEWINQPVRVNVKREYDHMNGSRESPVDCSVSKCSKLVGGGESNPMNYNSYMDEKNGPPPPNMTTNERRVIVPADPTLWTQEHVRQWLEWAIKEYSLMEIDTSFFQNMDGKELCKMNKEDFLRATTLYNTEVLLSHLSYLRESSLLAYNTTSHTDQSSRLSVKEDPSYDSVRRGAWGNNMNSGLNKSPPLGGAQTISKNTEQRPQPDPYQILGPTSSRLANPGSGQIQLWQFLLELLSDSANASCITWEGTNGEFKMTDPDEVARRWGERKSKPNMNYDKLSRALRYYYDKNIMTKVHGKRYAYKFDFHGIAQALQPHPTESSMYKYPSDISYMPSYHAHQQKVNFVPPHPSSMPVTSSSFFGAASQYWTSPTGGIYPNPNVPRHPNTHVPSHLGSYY
Summary of the method: (§1)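 In yeast, human transcription factors were expressed with a GST fusion, then pulled down on glutathione beads and given DNA barcodes. Pooled with a tag-only sample, they were exposed to 200 nmole of a 16-mer random double-stranded DNA library (Tris/NaCl/DTT/glycerol buffer, room temperature, 30 min), washed, crosslinked with 0.1% formaldehyde, proximity-ligated using BsaI/T4 ligase for 1 h at 37 °C, PCR-amplified and read on an Illumina NextSeq500. Each hexamer's frequency of reads for a factor, divided by the matching frequency for the tag-only sample, gives the binding signal.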

ELK1 = target: T2, ELK1 (Homo sapiens, UniProt P19419 1-428)
T2 sequence: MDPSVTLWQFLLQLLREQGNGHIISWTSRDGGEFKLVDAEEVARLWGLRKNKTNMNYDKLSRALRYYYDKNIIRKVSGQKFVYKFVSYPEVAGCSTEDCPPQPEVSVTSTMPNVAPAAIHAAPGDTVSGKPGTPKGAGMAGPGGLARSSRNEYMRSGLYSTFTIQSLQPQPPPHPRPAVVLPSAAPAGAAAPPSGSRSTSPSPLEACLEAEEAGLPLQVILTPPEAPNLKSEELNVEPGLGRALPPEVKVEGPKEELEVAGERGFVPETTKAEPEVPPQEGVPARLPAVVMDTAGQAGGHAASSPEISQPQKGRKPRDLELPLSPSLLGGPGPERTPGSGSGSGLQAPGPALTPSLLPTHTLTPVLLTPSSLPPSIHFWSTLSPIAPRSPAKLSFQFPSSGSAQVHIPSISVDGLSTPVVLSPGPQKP
Summary of the method: as §1

ERG = target: T3, ERG (Homo sapiens, UniProt P11308 1-479)
T3 sequence: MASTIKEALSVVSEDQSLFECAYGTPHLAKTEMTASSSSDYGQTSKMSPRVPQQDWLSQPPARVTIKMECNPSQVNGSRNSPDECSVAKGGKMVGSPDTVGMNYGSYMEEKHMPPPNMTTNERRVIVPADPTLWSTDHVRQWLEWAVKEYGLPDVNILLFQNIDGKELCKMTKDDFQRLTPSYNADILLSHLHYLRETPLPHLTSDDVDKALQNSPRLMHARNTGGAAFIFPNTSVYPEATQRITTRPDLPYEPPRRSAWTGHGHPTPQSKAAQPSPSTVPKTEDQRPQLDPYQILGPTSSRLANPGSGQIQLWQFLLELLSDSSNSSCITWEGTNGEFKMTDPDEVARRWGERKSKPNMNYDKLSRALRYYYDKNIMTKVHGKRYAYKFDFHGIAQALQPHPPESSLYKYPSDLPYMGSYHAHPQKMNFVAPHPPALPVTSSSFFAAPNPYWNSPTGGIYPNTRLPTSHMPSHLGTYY
Summary of the method: as §1

SPIB = SPIB (Homo sapiens, UniProt Q01892 1-262)
Summary of the method: as §1

SPIC = target: T4, SPIC (Homo sapiens, UniProt Q8N5J4 1-248)
T4 sequence: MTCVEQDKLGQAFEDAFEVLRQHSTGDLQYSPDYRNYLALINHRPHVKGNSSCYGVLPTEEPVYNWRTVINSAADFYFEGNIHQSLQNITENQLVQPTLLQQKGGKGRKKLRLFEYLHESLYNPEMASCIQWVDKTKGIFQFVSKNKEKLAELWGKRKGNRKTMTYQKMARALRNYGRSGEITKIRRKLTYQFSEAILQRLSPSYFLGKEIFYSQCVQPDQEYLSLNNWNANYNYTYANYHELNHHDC
Summary of the method: as §1

ETV7 = target: T5, ETV7 (Homo sapiens, UniProt Q9Y603 1-341)
T5 sequence: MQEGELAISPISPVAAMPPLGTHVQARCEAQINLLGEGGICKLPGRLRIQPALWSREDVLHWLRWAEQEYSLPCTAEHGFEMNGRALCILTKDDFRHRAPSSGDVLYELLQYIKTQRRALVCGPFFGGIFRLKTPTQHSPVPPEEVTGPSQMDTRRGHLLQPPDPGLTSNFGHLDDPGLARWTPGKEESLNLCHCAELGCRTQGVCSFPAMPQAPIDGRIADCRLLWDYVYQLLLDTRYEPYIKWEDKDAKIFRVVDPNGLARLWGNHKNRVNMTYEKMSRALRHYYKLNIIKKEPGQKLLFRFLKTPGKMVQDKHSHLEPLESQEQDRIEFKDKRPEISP
Summary of the method: as §1

ETV3 = target: T6, ETV3 (Homo sapiens, UniProt P41162-2 1-143)
T6 sequence: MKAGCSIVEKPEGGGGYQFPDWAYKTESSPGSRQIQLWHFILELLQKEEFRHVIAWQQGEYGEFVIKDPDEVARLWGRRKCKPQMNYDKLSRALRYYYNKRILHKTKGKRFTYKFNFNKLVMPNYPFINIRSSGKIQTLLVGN
Summary of the method: as §1

ELK3 = target: T7, ELK3 (Homo sapiens, UniProt P41970 1-407)
T7 sequence: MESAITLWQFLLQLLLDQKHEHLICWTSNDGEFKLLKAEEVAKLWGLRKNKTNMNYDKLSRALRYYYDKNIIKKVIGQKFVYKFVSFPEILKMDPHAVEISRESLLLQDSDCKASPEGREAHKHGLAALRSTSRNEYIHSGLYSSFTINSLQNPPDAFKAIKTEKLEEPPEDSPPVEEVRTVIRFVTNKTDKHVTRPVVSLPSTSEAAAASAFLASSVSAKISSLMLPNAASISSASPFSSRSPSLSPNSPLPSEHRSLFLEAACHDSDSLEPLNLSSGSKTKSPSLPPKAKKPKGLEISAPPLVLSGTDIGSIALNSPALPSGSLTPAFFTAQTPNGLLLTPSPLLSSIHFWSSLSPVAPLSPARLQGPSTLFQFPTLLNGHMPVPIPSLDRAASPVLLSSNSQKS
Summary of the method: as §1

ELF4 = ELF4 (Homo sapiens, UniProt Q99607 1-663)
Summary of the method: as §1

ELK4 = target: T8, ELK4 (Homo sapiens, UniProt P28324-2 1-405)
T8 sequence: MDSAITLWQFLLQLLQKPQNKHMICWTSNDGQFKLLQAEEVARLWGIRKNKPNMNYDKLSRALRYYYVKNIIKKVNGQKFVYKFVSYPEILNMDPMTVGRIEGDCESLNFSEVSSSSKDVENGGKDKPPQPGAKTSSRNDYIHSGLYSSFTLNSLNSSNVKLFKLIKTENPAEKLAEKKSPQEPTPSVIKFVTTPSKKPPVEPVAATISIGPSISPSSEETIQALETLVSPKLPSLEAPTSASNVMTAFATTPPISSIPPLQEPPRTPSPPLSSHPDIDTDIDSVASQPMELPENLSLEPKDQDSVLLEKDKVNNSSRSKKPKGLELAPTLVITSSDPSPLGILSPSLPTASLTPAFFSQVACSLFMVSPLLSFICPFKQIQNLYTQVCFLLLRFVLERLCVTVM
Summary of the method: as §1

ETV2 = target: T9, ETV2 (Homo sapiens, UniProt O00321 1-342)
T9 sequence: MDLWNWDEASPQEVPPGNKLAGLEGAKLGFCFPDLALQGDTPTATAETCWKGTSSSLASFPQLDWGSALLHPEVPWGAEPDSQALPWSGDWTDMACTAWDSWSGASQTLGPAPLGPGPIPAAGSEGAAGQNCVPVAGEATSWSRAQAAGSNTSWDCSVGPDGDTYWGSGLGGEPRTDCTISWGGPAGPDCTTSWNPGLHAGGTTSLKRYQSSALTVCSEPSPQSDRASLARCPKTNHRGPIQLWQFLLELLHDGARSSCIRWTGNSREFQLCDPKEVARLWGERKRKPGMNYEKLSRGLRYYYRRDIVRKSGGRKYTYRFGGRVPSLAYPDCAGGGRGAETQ
Summary of the method: as §1

CRX = CRX (Homo sapiens, UniProt O43186 1-299)
Summary of the method: as §1

ETV1 = ETV1 (Homo sapiens, UniProt P50549 1-477)
Summary of the method: as §1

ETV3L = target: T10, ETV3L (Homo sapiens, UniProt Q6ZN32 1-361)
T10 sequence: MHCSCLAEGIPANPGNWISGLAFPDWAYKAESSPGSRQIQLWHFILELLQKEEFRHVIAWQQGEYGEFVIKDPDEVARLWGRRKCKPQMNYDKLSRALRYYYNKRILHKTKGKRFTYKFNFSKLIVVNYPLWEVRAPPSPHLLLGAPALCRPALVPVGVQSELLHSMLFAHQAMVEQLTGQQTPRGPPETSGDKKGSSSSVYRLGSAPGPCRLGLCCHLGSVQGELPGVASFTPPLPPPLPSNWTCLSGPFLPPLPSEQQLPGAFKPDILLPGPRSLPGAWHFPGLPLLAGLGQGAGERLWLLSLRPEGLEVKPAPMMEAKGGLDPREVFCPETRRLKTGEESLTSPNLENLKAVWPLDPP
Summary of the method: as §1

Chain of SPIB (Q01892 whole entry): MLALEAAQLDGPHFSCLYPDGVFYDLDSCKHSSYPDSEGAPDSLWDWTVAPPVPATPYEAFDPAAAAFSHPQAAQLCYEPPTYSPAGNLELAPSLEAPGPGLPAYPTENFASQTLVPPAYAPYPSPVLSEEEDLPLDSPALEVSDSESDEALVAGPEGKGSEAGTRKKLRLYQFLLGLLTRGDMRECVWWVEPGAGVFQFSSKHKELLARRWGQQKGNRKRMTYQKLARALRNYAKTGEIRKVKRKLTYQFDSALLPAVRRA
Chain of ETV1 (P50549 whole entry): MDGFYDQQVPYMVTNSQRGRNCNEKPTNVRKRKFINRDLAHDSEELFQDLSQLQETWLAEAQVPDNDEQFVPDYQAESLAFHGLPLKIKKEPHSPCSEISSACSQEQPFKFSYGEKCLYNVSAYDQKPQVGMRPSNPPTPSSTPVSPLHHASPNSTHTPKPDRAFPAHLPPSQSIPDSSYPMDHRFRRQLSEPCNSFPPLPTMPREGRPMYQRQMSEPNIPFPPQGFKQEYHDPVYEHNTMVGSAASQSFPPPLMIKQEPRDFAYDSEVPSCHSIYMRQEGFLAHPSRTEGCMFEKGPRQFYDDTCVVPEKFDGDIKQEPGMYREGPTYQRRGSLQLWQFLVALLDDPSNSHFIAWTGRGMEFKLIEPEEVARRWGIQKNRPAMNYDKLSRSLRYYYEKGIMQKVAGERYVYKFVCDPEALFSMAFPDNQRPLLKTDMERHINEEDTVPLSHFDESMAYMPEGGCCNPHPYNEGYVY
Chain of CRX (O43186 whole entry): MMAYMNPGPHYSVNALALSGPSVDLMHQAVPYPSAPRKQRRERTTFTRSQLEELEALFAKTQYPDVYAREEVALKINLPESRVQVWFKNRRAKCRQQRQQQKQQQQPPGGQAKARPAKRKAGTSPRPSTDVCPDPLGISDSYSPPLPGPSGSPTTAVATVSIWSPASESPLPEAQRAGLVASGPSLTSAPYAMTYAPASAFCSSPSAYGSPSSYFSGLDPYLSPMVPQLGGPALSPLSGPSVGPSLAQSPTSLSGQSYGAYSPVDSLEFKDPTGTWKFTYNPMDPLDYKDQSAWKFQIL
Chain of ELF4 (Q99607 whole entry): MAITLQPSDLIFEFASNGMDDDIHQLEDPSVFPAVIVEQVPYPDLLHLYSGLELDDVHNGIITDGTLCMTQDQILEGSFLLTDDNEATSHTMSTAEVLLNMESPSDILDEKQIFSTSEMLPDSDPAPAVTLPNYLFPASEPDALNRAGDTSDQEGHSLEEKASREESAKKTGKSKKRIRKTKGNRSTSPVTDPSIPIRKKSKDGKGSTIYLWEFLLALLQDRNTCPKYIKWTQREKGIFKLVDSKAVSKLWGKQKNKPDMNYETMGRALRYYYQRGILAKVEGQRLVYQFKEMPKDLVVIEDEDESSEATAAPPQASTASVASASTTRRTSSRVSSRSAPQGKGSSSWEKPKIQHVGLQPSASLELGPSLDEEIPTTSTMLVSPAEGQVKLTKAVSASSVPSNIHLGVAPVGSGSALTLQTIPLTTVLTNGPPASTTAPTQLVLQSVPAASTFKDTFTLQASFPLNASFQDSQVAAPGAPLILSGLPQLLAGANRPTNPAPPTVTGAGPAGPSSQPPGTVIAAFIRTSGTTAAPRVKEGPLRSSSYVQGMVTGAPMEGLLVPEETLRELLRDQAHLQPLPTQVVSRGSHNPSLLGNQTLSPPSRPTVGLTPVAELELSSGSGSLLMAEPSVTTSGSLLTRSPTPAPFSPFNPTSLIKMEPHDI

| Sequence | binding signal (FLI1) | binding signal (ELK1) | binding signal (ERG) | binding signal (SPIB) | binding signal (SPIC) | binding signal (ETV7) | binding signal (ETV3) | binding signal (ELK3) | binding signal (ELF4) | binding signal (ELK4) | binding signal (ETV2) | binding signal (CRX) | binding signal (ETV1) | binding signal (ETV3L) |
| --- | --- | --- | --- | --- | --- | --- | --- | --- | --- | --- | --- | --- | --- | --- |
| CCCGCG | 1.02 fold enrichment (6-mer frequency, TF over GST control) | 1.05 fold enrichment (6-mer frequency, TF over GST control) | 1.02 fold enrichment (6-mer frequency, TF over GST control) | 1.11 fold enrichment (6-mer frequency, TF over GST control) | 1.05 fold enrichment (6-mer frequency, TF over GST control) | 1.03 fold enrichment (6-mer frequency, TF over GST control) | 1.01 fold enrichment (6-mer frequency, TF over GST control) | – | – | – | – | – | – | – |
| CAAGCT | 1.05 fold enrichment (6-mer frequency, TF over GST control) | – | – | 1.04 fold enrichment (6-mer frequency, TF over GST control) | – | – | 1.02 fold enrichment (6-mer frequency, TF over GST control) | 1.03 fold enrichment (6-mer frequency, TF over GST control) | 1.02 fold enrichment (6-mer frequency, TF over GST control) | 1.13 fold enrichment (6-mer frequency, TF over GST control) | 1.02 fold enrichment (6-mer frequency, TF over GST control) | 1.1 fold enrichment (6-mer frequency, TF over GST control) | 1.04 fold enrichment (6-mer frequency, TF over GST control) | 1.05 fold enrichment (6-mer frequency, TF over GST control) |
